PubChem BioAssay (EPA / NIEHS)
Records with an inconclusive call do not appear. Calls of active or inactive are those of the source. Rule for the calls: active = hit-call score of the fitted dose curve at least 0.9, where 1 is the maximum; inconclusive = response in the unintended direction; inactive = score below 0.9.

Experiment: ACEA_ER_AUC_viability: ACEA Biosciences xCELLigence Real-Time Cell Analysis on Estrogen Receptor Agonism for Viability (AID 2283782);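 note: hit means loss of impedance signal meaning reduced cell growth or viability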
In short: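 Read-out: real-time electrical impedance (RT-CES) area under curve, loss of signal taken as reduced viability, normalized to DMSO baseline. T-47D cells, charcoal-stripped serum medium, compounds up to 100 uM final, continuous exposure, 80 h.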
For `CCCCCc1cccc(=O)o1`, the outcome was “inactive”.
For `O=C(O)c1ccco1`, the AC50 was 50 µM (active).
For `NC(N)=NC(N)=NCCc1ccccc1`, the outcome was “inactive”.
For `CC(CO)c1ccccc1` (stereo unspecified), the outcome was “inactive”.
With `CCCCCCCCCCCCCCCCCC(=O)OCCCCCCCCCCCCCC(C)C` the AC50 was 77 µM (active).
With `O=C(O)c1cc(C(=O)O)c(C(=O)O)cc1C(=O)O` the outcome was “inactive”.
With `CCCCOC(=O)C(C)OC(=O)CCC` (stereo unspecified) the outcome was “inactive”.
With `CC1=CC(O)CC(C)(C)C1` (stereo unspecified) the AC50 was 71.8 µM (active).
In the case of `N#CCCNCCC#N`, the outcome is reported as “inactive”.
With `OC[C@@H](O)[C@H](O)[C@@H](O)[C@@H](O)CO` the outcome was “inactive”.
For `CCCCC1CCCCC(=O)O1` (stereo unspecified), the outcome was “inactive”.
In the case of `CC(C)N1C(=O)c2ccccc2C1=O`, the outcome is reported as “inactive”.
With `C=CCOC(=O)/C=C\C(=O)OCC=C` the AC50 was 94.9 µM (active).
For `CC=CC(=O)C1=C(C)C=CCC1(C)C`, the outcome was “inactive”.
With `NC(=O)NC(N)=O` the outcome was “inactive”.
For `C[Si]1(C)N[Si](C)(C)N[Si](C)(C)N1`, the outcome was “inactive”.
In the case of `CN(C)CCCNCCCN(C)C`, the AC50 is reported as 50 µM (active).
With `CCCCC(CC)COC(=O)COc1ccc(Cl)cc1C` (stereo unspecified) the outcome was “inactive”.
With `CC(CO)(CO)[N+](=O)[O-]` the outcome was “inactive”.
In the case of `CC(C)CCCC(C)(C)O`, the outcome is reported as “inactive”.
For `Brc1cc(Br)cc(Br)c1`, the outcome was “inactive”.
For `CCCCCCC(O)CCOC(C)=O` (stereo unspecified), the outcome was “inactive”.
With `NNC(=O)OCc1ccccc1` the outcome was “inactive”.
For `CCC(C)(CCCC(C)C)OC(C)=O` (stereo unspecified), the outcome was “inactive”.
With `CC1(C)[C@H](C=C(Cl)Cl)[C@H]1C(=O)OCc1cccc(Oc2ccccc2)c1` the AC50 was 12.5 µM (active).
In the case of `CCO[Si](CCC#N)(OCC)OCC`, the outcome is reported as “inactive”.
In the case of `c1ccc(-c2nn[nH]n2)cc1`, the outcome is reported as “inactive”.
In the case of `CCCCOCC(C)OCC(C)O` (stereo unspecified), the outcome is reported as “inactive”.
With `CN(C)CCC=C1c2ccccc2CCc2ccccc21` the AC50 was 26.2 µM (active).
In the case of `O=C(C=Cc1ccccc1)OCCCc1ccccc1`, the AC50 is reported as 60 µM (active).
For `CN(C)c1ccc(C=O)cc1`, the outcome was “inactive”.
With `CC1=CC[C@@H](C(C)(C)O)CC1` the outcome was “inactive”.
In the case of `OCCN1CCOCC1`, the outcome is reported as “inactive”.
For `CCOC(=O)CC1(C)OCC(C)O1` (stereo unspecified), the outcome was “inactive”.
In the case of `CCCCCCCCCC(=O)OCC`, the outcome is reported as “inactive”.
In the case of `CCC=C(C)C=O`, the outcome is reported as “inactive”.
